For 21 compounds, growth inhibition results are on record in PubChem BioAssay (NCI).

A short description of assay [1]: NCI Yeast Anticancer Drug Screen. Data for the rad50 strain (AID 155).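 Also: 0% = growth of vehicle-only cultures of the same strain.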 As to conditions: S. cerevisiae rad50 strain growth inhibition; at 50.0 µM; stronger effect = higher value. In outline: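 Growth of the mutant yeast was measured after compound exposure and referenced to vehicle-treated cultures.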
The nature of assay [2]: NCI Yeast Anticancer Drug Screen. Data for the mec2-1 strain (AID 157). As to conditions: S. cerevisiae mec2-1 strain, at 50.0 µM, stronger effect = higher value. Put shortly: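 Yeast mec2-1 mutant treated with compound. Readout: growth inhibition vs vehicle controls.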
A short description of assay [3]: NCI Yeast Anticancer Drug Screen. Data for the sgs1 mgt1 strain (AID 161).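 Also: 0% = growth of cultures given vehicle only.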 As to conditions: S. cerevisiae sgs1 mgt1 strain, at 50.0 µM, stronger effect = higher value. Put shortly: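 Test agents were incubated with a DNA-repair-mutant yeast strain. Growth was then read and compared against vehicle-treated controls.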
The nature of assay [4]: NCI Yeast Anticancer Drug Screen. Data for the cln2 rad14 strain (AID 165).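 Also: 0% = growth equal to vehicle treated cultures.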 The following applies: S. cerevisiae cln2 rad14 strain, at 50.0 µM, stronger effect = higher value. Put shortly:
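cln2 rad14 yeast strain; compound exposure; growth inhibition read vs vehicle controls.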

A short description of assay [5]: NCI Yeast Anticancer Drug Screen. Data for the bub3 strain (AID 167). The following applies: S. cerevisiae bub3 mutant strain, at 50.0 µM, stronger effect = higher value. In outline: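 Whole-cell yeast assay. The mutant strain was incubated with compounds, and growth inhibition was determined by comparison with vehicle-treated cells.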
Assay [6] can be described thus: NCI Yeast Anticancer Drug Screen. Data for the mlh1 rad18 strain (AID 175). The following applies: S. cerevisiae mlh1 rad18 strain growth inhibition; at 50.0 µM; stronger effect = higher value. In outline: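 Yeast w/ defined DNA-repair lesions; compound exposure; growth vs vehicle controls → % inhibition.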

Structures are written as SMILES. This is part of a sample that, as a whole, favours compounds with a hit. Of some 79,000 tested, about 15% had one in any assay. Values without a mark were called inactive. Activity calls are given as the source filed them. Rule as the data show it: active = growth inhibition above about 70%; inactive = the rest.

For `CN1CCC(O)(c2ccccc2)C(O)C1` (stereo unspecified), the growth inhibition is 11.2% in assay [1]; 29.1% in assay [2]; 23.5% in assay [3]; 32.3% in assay [4]; -4% in assay [5]; 39.2% in assay [6].
In the case of `c1ccc2c(c1)ccc1sc3c([n+]12)CCC3`, the growth inhibition in assay [1] was -0.9%; in assay [2], -5.65%; in assay [3], -18.2%; in assay [4], -14.5%; in assay [5], 2.4%; in assay [6], -5.3%.
In the case of `COc1cc(/C=N/NC(=O)CN(C)C)cc(OC)c1N(CCCl)CCCl`, the growth inhibition in assay [1] is 8.85%; in assay [2], 10.4%; in assay [3], -15.7%; in assay [4] it was 17.9%; in assay [5] it was -2.25%; in assay [6], 5.2%.
Consider `NS(=O)(=O)c1cccc([As](=O)(O)O)c1`, for which the growth inhibition in assay [1] is -11.1%; in assay [2], 10.4%; in assay [3] it was -12.9%; in assay [4], -3.55%; in assay [5] it was -13.9%; in assay [6] it was -3.6%.
With `O=C(CC(=O)C(F)(F)F)c1cccs1.O=C(CC(=O)C(F)(F)F)c1cccs1.O=C(CC(=O)C(F)(F)F)c1cccs1.[Gd]`, the growth inhibition in assay [1] was 29.8%; in assay [2], 26.2%; in assay [3], 26.9%; in assay [4], -3.25%; in assay [5], 44%; in assay [6] it was 15.9%.
Turning to `CCOP(=O)(OCC)Oc1c(Cl)c(Cl)c(Cl)c(Cl)c1Cl`, the growth inhibition is 70.3% (active) in assay [1]; 47.4% in assay [2]; 86% (active) in assay [3]; 28.4% in assay [4]; 23.9% in assay [5]; 78.5% (active) in assay [6].
In the case of `CC(C)=C=CP(=O)(O)c1ccccc1`, the growth inhibition in assay [1] was -25.1%; in assay [2] it was -24.1%; in assay [3], -15.7%; in assay [4], 31.9%; in assay [5], -14.3%; in assay [6] it was 4.45%.
In the case of `O=[C-]CC(=O)c1ccccc1.O=[C-]CC(=O)c1ccccc1.[Fe+2]`, the growth inhibition in assay [1] is -7.85%; in assay [2] it was 3.15%; in assay [3] it was 8.5%; in assay [4], 12%; in assay [5] it was -0.65%; in assay [6], 6.15%.
In the case of `Oc1cc(Cl)ccc1Cl`, the growth inhibition in assay [1] was 98.2% (active); in assay [2], 99% (active); in assay [3] it was 98.6% (active); in assay [4], 96.5% (active); in assay [5], 99% (active); in assay [6], 98.8% (active).
`Fc1ccccc1N=C=S`: the growth inhibition in assay [1] was 4.55%; in assay [2], -12%; in assay [3], 5.65%; in assay [4] it was 18.1%; in assay [5] it was 14.6%; in assay [6], 2.75%.
Regarding `CC(=O)OC(C[N+](=O)[O-])C(Cl)(Cl)Cl` (stereo unspecified), the growth inhibition is 5.7% in assay [1]; 3.25% in assay [2]; 2.25% in assay [3]; -0.7% in assay [4]; 8.4% in assay [5]; 2.95% in assay [6].
As to `CN1C2CCC1C(O)C(c1ccccc1)C2` (stereo unspecified), the growth inhibition in assay [1] was 6.15%; in assay [2], 9.25%; in assay [3] it was -0.05%; in assay [4] it was -11.8%; in assay [5], 0.45%; in assay [6], -0.6%.
As for `OCCN1CCN(c2cccc(Cl)c2)CC1`, the growth inhibition was -7.5% in assay [1]; -12.7% in assay [2]; -34.6% in assay [3]; -11.1% in assay [4]; -8.05% in assay [5]; -4.8% in assay [6].
Take `CC(=O)Nc1cc([As]=O)ccc1O` (stereo unspecified): the growth inhibition in assay [1] is 29.2%; in assay [2] it was 25.2%; in assay [3], 31.8%; in assay [4] it was 10.6%; in assay [5], 50.8%; in assay [6] it was 32.6%.
For `COc1c2c(cc3c1OCO3)[C@]13C=C[C@H](OC)C[C@H]1N(C2)CC3O` (stereo partly specified), the growth inhibition in assay [1] was 17.2%; in assay [2], 5.75%; in assay [3] it was 3.6%; in assay [4], -0.55%; in assay [5], 1.55%; in assay [6], -53.9%.
As for `COc1ccn(C)c(=O)c1C#N`, the growth inhibition in assay [1] is 3.15%; in assay [2] it was 0.3%; in assay [3], -6.35%; in assay [4] it was 5.6%; in assay [5], 2.15%; in assay [6], -2.4%.
On to `O=c1ccc2c(O)c3ccoc3cc2o1`, for which the growth inhibition is -14.7% in assay [1]; -10% in assay [2]; 5.7% in assay [3]; -5.05% in assay [4]; 3.45% in assay [5]; -22.9% in assay [6].
With `CCOC(OCC)c1ccc2c(c1)OCO2`, the growth inhibition in assay [1] was 5.65%; in assay [2], -5.75%; in assay [3] it was 13.2%; in assay [4] it was 4.7%; in assay [5] it was -0.05%; in assay [6] it was 11.8%.
On to `CC(=O)CC(C)=O.CC(=O)CC(C)=O.CC(=O)CC(C)=O.CC(=O)CC(C)=O.[Zr]`, for which the growth inhibition in assay [1] is 7.2%; in assay [2], 28.6%; in assay [3], 10.4%; in assay [4], 29.6%; in assay [5], 38.6%; in assay [6], 30.1%.
As for `CP1(=S)CCC2=C1CCc1cc(O)ccc12` (stereo unspecified), the growth inhibition in assay [1] was 14.4%; in assay [2], -31.8%; in assay [3], 0.4%; in assay [4] it was -29.8%; in assay [5], -3.65%; in assay [6] it was 21.4%.
Regarding `[CH3][Sn]([CH3])([Br])[CH2]CCCBr`, the growth inhibition in assay [1] was 98.9% (active); in assay [2] it was 99.5% (active); in assay [3], 99.4% (active); in assay [4] it was 98.7% (active); in assay [5], 99.1% (active); in assay [6] it was 99.3% (active).
